# In PubChem BioAssay:
# Calls of active or inactive are those of the source. The rule behind the calls is not given here.
# Biological target: Pantothenate synthetase (Mycobacterium tuberculosis (strain ATCC 25618 / H37Rv)) (UniProt P9WIL5)
# Assay: Coupled enzyme confirmation of inhibitors against recombinant Mtb PanC (AID 375);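 note: 0% = full reaction with vehicle and 100% = no enzyme background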
# Details: coupled enzyme assay; at 10 µM, active compounds read high
# Sequence of Pantothenate synthetase (Mycobacterium tuberculosis (strain ATCC 25618 / H37Rv)) (P9WIL5 whole entry, looked up): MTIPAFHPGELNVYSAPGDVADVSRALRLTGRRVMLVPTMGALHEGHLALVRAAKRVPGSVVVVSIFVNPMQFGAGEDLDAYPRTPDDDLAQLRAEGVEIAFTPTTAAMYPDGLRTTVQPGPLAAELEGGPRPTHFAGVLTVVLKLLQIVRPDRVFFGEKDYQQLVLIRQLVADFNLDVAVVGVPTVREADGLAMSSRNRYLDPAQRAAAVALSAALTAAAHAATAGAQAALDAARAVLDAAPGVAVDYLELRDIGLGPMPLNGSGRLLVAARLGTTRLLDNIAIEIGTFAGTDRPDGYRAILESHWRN
row,Structure (SMILES),inhibition
1,Cc1ccc(S(=O)(=O)NCC(c2cccnc2)N(C)C)cc1 (stereo not given),3% (inactive)
2,Cn1cccc1-c1nc2ccc(NC(=O)c3ccco3)cc2[nH]1,6% (inactive)
3,CC1(C)NC(=O)N(CCCOc2ccc(Br)cc2Cl)C1=O,0% (inactive)
4,O=C(NCc1cccs1)C(Cc1ccccc1)NS(=O)(=O)c1cccs1 (stereo not given),8% (inactive)
5,CCN(CC)S(=O)(=O)c1ccc2oc(SCc3ccc(F)cc3)nc2c1,5% (inactive)
6,Cn1c(=O)c2nc(Cl)n(Cc3ccc(Cl)cc3Cl)c2n(C)c1=O,6% (inactive)
7,Cn1c(=O)oc2cc(S(=O)(=O)N3CCCC(C(=O)NCC4COc5ccccc5O4)C3)ccc21 (stereo not given),0% (inactive)
8,COCCn1nnnc1CN(CCCN1CCOCC1)Cc1cc2c(C)ccc(C)c2[nH]c1=O,0% (inactive)
9,CCOC(=O)c1sc2nc(C)cc(C)c2c1N,0% (inactive)
10,Cc1nnc(SCc2nnc(-c3ccccc3Br)o2)n1-c1ccccc1,0% (inactive)
11,Cc1ccccc1Cc1c(C)nc2c(C(=O)N3CCN(Cc4ccc5c(c4)OCO5)CC3)cnn2c1C,5% (inactive)
12,CCOC(=O)C1CCCN(c2cc(=O)n(Cc3ccc(F)cc3)c(=O)[nH]2)C1 (stereo not given),2% (inactive)
13,COc1cccc(CNc2cccc3cccnc23)c1O,0% (inactive)
14,CCCc1cn(S(=O)(=O)c2ccc(OC)cc2OC)nc1N,0% (inactive)
15,Cc1ccc(-n2c(C)cc3c2CCCC3=O)cc1,0% (inactive)
16,O=C(NCCO)c1scc2c1OCCO2,4% (inactive)
17,CCCOc1cccc(NC(=O)c2c(-c3ccccc3)noc2C)c1,0% (inactive)
18,Cc1ccc(-c2nc3ncccc3o2)cc1NC(=O)c1ccco1,0% (inactive)
19,CCOc1cc(NC(=O)c2ccco2)c(OCC)cc1NC(=O)CCc1ccc(OC)cc1,3% (inactive)
20,OCCNc1ncnc2c1c(-c1ccccc1)c(-c1ccccc1)n2Cc1ccco1,1% (inactive)
21,O=C1NC(c2ccccc2)(C(F)(F)F)SC2=NCCCN12 (stereo not given),0% (inactive)
22,C=CCSc1nnc(NC(=O)c2ccc(S(=O)(=O)NCC3CCCO3)cc2)s1 (stereo not given),1% (inactive)
23,OCCn1c(-c2ccc3c(c2)OCO3)csc1=Nc1ccccc1,1% (inactive)
24,CC1NC(=O)NC1CCCCCC(=O)NCCc1ccccc1 (stereo not given),2% (inactive)
25,CC1CN(C2CCCCC2)c2nc3c(c(=O)[nH]c(=O)n3C)n2C1 (stereo not given),2% (inactive)
